Source: PubChem (National Center for Advancing Translational Sciences (NCATS))
An excerpt weighted towards active compounds, which were near 5.9% of everything screened.
Coupling enz: counter-screen for Giardia aldolase inhibitors: coupling enzyme system | coupling enzyme system counterscreen, AmpLite Red fluorescence | 290,000 tested, 0.67% active | AID 2472 | activity change, negative = inhibition, % at 58.2 µM, hits read low; in the data active means activity change below about -30%
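Activity here indicates interference with the coupling reaction, not aldolase inhibition. Compounds at 57.5 uM final met coupling enzymes for 10 min at RT; substrate and AmpLite Red detection followed, with a 525/598 nm fluorescence read after 20 min.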
TrxR1 inh: blocks rat thioredoxin reductase 1; O89049; recombinant rTrxR1, NADPH fluorescence consumption, selenite substrate; 390,000 tested, 1% active; AID 588453; Potency, µM (doses to about 114 µM), without a hit: at the highest dose activity change, negative = inhibition, hits mostly inhibitors; further: potency means the concentration at half of the fitted maximal effect; nearly all actives have a fitted effect of over 65% in size
Target sequence (O89049 whole entry, looked up): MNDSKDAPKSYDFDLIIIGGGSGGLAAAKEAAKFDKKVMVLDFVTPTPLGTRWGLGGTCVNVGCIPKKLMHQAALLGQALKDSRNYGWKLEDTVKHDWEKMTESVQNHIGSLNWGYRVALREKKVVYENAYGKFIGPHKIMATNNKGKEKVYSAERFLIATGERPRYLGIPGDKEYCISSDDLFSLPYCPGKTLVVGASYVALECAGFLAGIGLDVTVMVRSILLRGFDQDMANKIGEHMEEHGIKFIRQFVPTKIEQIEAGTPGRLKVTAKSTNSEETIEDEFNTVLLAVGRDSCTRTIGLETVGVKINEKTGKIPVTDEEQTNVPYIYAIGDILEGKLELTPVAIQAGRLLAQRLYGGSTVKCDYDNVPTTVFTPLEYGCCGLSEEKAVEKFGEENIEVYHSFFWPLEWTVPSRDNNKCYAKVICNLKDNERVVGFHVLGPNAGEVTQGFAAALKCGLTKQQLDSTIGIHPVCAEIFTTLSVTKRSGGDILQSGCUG
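Rat TrxR1 (90 nM in the dispensed reagent) was pre-reduced with 400 uM NADPH for 5 min at room temperature, then incubated with compound for 15 min. After 400 uM selenite was added, NADPH fluorescence (Ex 340/Em 450 nm) was followed for 8 min.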
RORg inh: ROR gamma (mouse) transcription inhibition; Potency, µM (titrated, usually from 53.6 µM), for inactives: top-dose activity change, negative = inhibition, usual class: inhibitors; 310,000 tested, 5.4% active; Drosophila S2 Gal4-RORgamma UAS-luciferase reporter, 20 h; further: potency means the concentration at half of the fitted maximal effect; nearly all actives have a fitted effect of over 60% in size
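Stable Schneider cell line, Gal4 DNA-binding domain fused to ROR gamma, UAS-luciferase. Cmpd 1 hr RT → CuSO4 700 uM final → 20 hr RT → luciferase reagent 10 min → luminescence.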
TrxR1 substrate: rat thioredoxin reductase 1 substrate activity; 390,000 tested, 0.01% active; AID 588456; O89049; purified TrxR1 substrate turnover, NADPH consumption readout; Potency, µM (top dose mostly 114 µM), for inactives: at the top dose activity change, negative = substrate turnover; further: potency means the concentration at half of the fitted maximal effect; nearly all actives have a fitted effect of over 50% in size
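Rat TrxR1, dispensed at 90 nM, was prereduced with 400 uM NADPH (final) for 5 min at ~22 deg C, then incubated with compound 15 min before 400 uM selenite. A first-read NADPH fluorescence drop versus no-compound background flagged substrates.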
GALK inhibitor: inhibitors of human galactokinase; P51570; Purified GALK, Kinase-Glo residual ATP luminescence; Potency, µM (titrated, usually from 57.5 µM), for the others: top-dose activity change, negative = inhibition, hits mostly inhibitors; 270,000 tested, 0.007% active; AID 1868; further: potency means the concentration at half of the fitted maximal effect
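The enzyme phosphorylates galactose (100 uM) using ATP (35 uM); inhibition is detected as higher residual ATP, quantified by bioluminescence after 1 h reaction at room temperature, pH 8.0.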
VP16 counter: Gal4-VP16 reporter inhibition counter-screen | Drosophila S2 Gal4-VP16 UAS-luciferase, luminescence, 20 h | Potency, µM (doses to about 53.6 µM), inactives show at the highest dose activity, negative = inhibition, most hits filed as inhibitors | 310,000 tested, 3.5% active | AID 2546;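 further: Gal4-VP16 expression switched on by copper sulfate through the metallothionein promoter; potency means the concentration at half of the fitted maximal effect; nearly all actives have a fitted effect of over 50% in size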
Starred values were filed as active, the others as inactive; ? = inconclusive; . = not tested or not shown; [ ] = dose if it differs, or a comment. Unless noted, the call rests on the fitted dose curve; in most records, active means well fitted curve in the direction sought with a large enough effect; inconclusive means small, poorly fitted or top-dose-only effect, or another doubt; inactive means no such curve, though single readings can be large; an effect the other way counts as inactive or inconclusive. On the % scale 0 is the no-effect control and ±100 the full control effect.

SMILES	Coupling enz	TrxR1 inh	RORg inh	TrxR1 substrate	GALK inhibitor	VP16 counter
CC1=CSC2=NC(=O)/C(=C\c3cccn3-c3ccc([N+](=O)[O-])cc3)C(=N)N12	0	-3%	?	-7%	3%	3.2µM*
CCN(CC)S(=O)(=O)c1cccc(-c2n[nH]c(=S)n2/N=C/c2ccc(OC(F)F)cc2)c1	4	-43%	-37%	1%[57.1 µM]	-2%	13µM*
O=C(NNc1nc2cc3c(cc2s1)OCO3)c1ccc(F)cc1	1	-10%	1.3µM*	-4%	.	?
CCN(CC)CCOC(=O)C12CC3CC(CC(C3)C1)C2	3	11%[57.1 µM]	5µM*	-22%[57.1 µM]	6%	9%
CC(C)c1ccc(N(C(=O)c2csnn2)C(C(=O)NC2CCCC2)c2ccncc2)cc1 (stereo unspecified)	2	10%	5%	-1%	-2%	33%
O=C(/C=C/c1c[nH]c2ccccc12)c1cccc2ccccc12	-12	-8%	5µM*	-3%	-2%	?
CC(NC(=S)NCCCN1CCOCC1)C12CC3CC(CC(C3)C1)C2 (stereo unspecified)	3	-6%	10µM*	-1%	5%	?
Cc1c(CCC(=O)O)c(=O)oc2cc(OCc3cccc(F)c3)ccc12	7	-3%	17%	268%	0%	1%
CCCNC(=O)c1ccc(N2CCC3(CC2)CC(c2ccccc2)=NO3)c(NC(=O)c2ccccc2)c1	1	17%[57.1 µM]	-8%	10%[57.1 µM]	.	1%
O=C(Nc1nnc(C2=COCCO2)o1)c1ccc(Cc2ccccc2)cc1	10	0%[57.1 µM]	0.63µM*	7%	1%	3.2µM*
OC(c1nc2ccccc2[nH]1)C(O)c1nc2ccccc2[nH]1 (stereo unspecified)	0	7%[57.1 µM]	9%	6%	-4%	1%
COc1ccc([N+](=O)[O-])cc1/C=N/NC(=O)/C(=C\c1cccs1)NC(=O)c1ccccc1	-42*	43%[57.1 µM]	37%	4%[57.1 µM]	-3%	0%
CN(C)S(=O)(=O)c1ccc(S(=O)(=O)N2CCCC(C(=O)NC3CCCC3)C2)cc1 (stereo unspecified)	-3	27%[57.1 µM]	?	-14%[57.1 µM]	-2%	2%
Cc1csc(NC(=O)c2cn3ccccc3n2)n1	2	4%	5µM*	-6%	18%	7.9µM*
Cc1ccccc1-n1c(C)nc2ccccc21	-2	9%[57.1 µM]	11µM*	7%[57.1 µM]	-1%	7%[0.365 µM]
CCN1C(=O)C2C(c3ccccc3F)NC(Cc3ccc(O)cc3)(C(=O)OC)C2C1=O (stereo unspecified)	0	11%[57.1 µM]	-1%	0%[57.1 µM]	1%	-7%
Cc1onc(-c2ccccc2Cl)c1C(=O)Nc1ccccc1	0	4%[57.1 µM]	-39%	3%[57.1 µM]	-2%	-1%
O=S(=O)(NC(=NC1CCCCC1)c1ccccc1F)c1ccccc1	1	1%	5%	-1%	-2%	12%
CCCCCN(C(=O)NC(=O)Nc1nncs1)S(C)(=O)=O	0	20%	11µM*	9%	3%	-1%
NS(=O)(=O)c1ccc(CCNC(=O)CCS(=O)(=O)c2ccc(Br)cc2)cc1	2	14%	15%	2%	.	-2%
O=S(=O)(c1cc(F)ccc1F)N1CCN(c2ccccn2)CC1	4	14%	.	5%	3%	.
CCn1c(=N)n(CC(=O)OC)c2ccccc21	2	-12%	?	-9%	3%	1%
CCNC(=S)Nc1cc(OCC)c(N2CCOCC2)cc1OCC	-7	?	-35%	-3%	1%	-5%
COCCNC(=O)Nc1ccc(F)cc1	0	11%[57.1 µM]	-1%	7%	-3%	-1%
Cc1cc2nc(CCl)cc(=O)n2[nH]1	1	-8%	-16%	9%	5%	6%
SMILES	Coupling enz	TrxR1 inh	RORg inh	TrxR1 substrate	GALK inhibitor	VP16 counter
COc1ccc(-c2cc(C(F)(F)F)nc(S(=O)(=O)CCCC(=O)Nc3cc(C)on3)n2)cc1OC	-1	-69%	3.5µM*	-11%[57.1 µM]	0%	?
Cc1ccccc1NC(=O)CSc1nnc(-c2ccccc2)n1-c1ccccc1	.	25%	13%	12%	-6%	0%
CCn1c(=O)cc(SCC(=O)NCCc2ccc(Cl)cc2)c2ccccc21	.	25%	.	4%	.	.
COc1ccc(-c2csc(Nc3ccc(S(N)(=O)=O)cc3)n2)cc1OC	-5	24%	33%	6%	4%	-16%
COc1ccc(C(=O)N/C(=C\c2ccc([N+](=O)[O-])cc2)C(=O)NC(CCSC)C(=O)O)cc1 (stereo unspecified)	5	-7%	3%	-8%	0%	-3%
Cn1c(CN2CCCC2)nc2cc(NC(=O)COc3ccc([N+](=O)[O-])cc3)ccc21	0	-12%	?	-13%	.	-1%
CC(C)C[C@H](N)c1nnc(S(=O)(=O)Cc2ccc(F)cc2)o1	5	?	0%	-3%	8%	14µM*
CC1(C)O[C@@H]2C[C@H]3[C@H]4C[C@H](F)C5=CC(=O)CC[C@]5(C)[C@@H]4[C@H](O)C[C@]3(C)[C@]2(C(=O)CO)O1	0	.	-10%[2.98 µM]	.	.	-5%[17 µM]
Fc1ccc(CNC(=S)Nc2cccc(C(F)(F)F)c2)cc1	0	4%[57.1 µM]	?	-6%	.	?
COc1ccc(CN(C)C(=O)CCl)cc1	0	?	?	5%[57.1 µM]	10%	?
Cc1csc(NC(=O)CSc2nnc(-c3cc(C)on3)o2)n1	3	-2%	14µM*	-3%	0%	14µM*
CCC1=C2CC[C@H]3C(=O)N(CC)C(=O)[C@H]3[C@H]2[C@@]2(Cc3ccccc3)C(=O)N(CCOC)C(=O)N2C1=O	1	.	9%	.	.	15%
Cc1nc(-n2[nH]c3c(c2=O)CCCC3)[nH]c(=O)c1Cc1ccccc1	-7	?	2.2µM*	-13%	0%	2.5µM*
Cc1cc2n(n1)SC(Nc1cccc3ccccc13)N2 (stereo unspecified)	-7	-19%	2µM*	6%	-2%	4.5µM*
COc1cccc(NC(=S)Nc2cc(C(=O)O)ccc2N2CC3CC(C2)c2cccc(=O)n2C3)c1 (stereo unspecified)	-1	-17%[57.1 µM]	8%	-3%	-2%	4%
CS(=O)(=O)N1CCC(c2noc(-c3ccc(C(F)(F)F)cc3)n2)CC1	2	2%	?	-4%	0%	10µM*
Clc1ccccc1Nc1nc2ccccc2o1	.	11%	.	-2%	.	.
O=C(COc1ccc2oc(-c3ccccc3)cc(=O)c2c1)Nc1ccccc1	1	3%[57.1 µM]	13µM*	-1%[57.1 µM]	-1%	?
CC(=O)Nc1cccc(NC(=O)C(=O)NCCc2csc3nc(-c4ccccc4F)nn23)c1	.	-5%[57.1 µM]	.	-7%[57.1 µM]	.	.
Cc1cc2c(c(=O)o1)C(c1cccs1)C(C#N)=C(N)O2 (stereo unspecified)	-1	?	14µM*	5%	0%	?
O=c1[nH]cnc2c1nc(Cl)n2C1OC(CO)C(O)C1O (stereo unspecified)	4	.	6%	.	.	4%
Cc1ccc2[nH]c(C(=O)NN=C3CCCCC3)c(-c3ccccc3)c2c1	-1	8%[57.1 µM]	5µM*	5%[57.1 µM]	0%	10µM*
